Active and inactive are the calls of the source. How the source made its calls: active means hit-call score of the fitted dose curve at least 0.9, where 1 is the maximum; inactive means score below 0.9.

Read-out in this test: Alkaline Phosphatase, Placental (ALPP) gene, ALPP (gene 250)
Nature of the test: LTEA_HepaRG_ALPP: Life Technologies and Expression Analysis (LTEA) Assay for Alkaline Phosphatase, Placental (ALPP) gene using HepaRG (AID 2283468).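 On AC50: ALPP transcript by TaqMan qRT-PCR normalized to ACTB GAPDH and POLR2A.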 The note with it: mRNA level, 48 h; actives raise or lower the signal. The protocol: LTEA_HepaRG is a cell based, multiplexed-readout assay that uses HepaRG, a human liver cell line, with measurements taken at 48 hours after chemical dosing on a 96-well plate.LTEA_HepaRG_ALPP is one of 102 assay component(s) measured in the LTEA HepaRG cell culture assay. It is a marker of Cell proliferation, survival, death.Data from the assay component LTEA_HepaRG_ALPP was analyzed into 1 endpoint. This assay endpoint, LTEA_HepaRG_ALPP, was analyzed with bidirectional fitting relative to DMSO as the negative control and baseline of activity. Using a type of inducible reporter, measures of mRNA induction for gain or loss-of-signal activity can be used to understand regulation of transcription factor activity. To generalize the intended target to other relatable targets, this assay endpoint is annotated to the phosphatase intended target family, where the subfamily is Cell proliferation, survival, death.
A total of 1060 chemcials from the ToxCast library were tested in eight-point concentration-response experiments. Cell culture and cytotoxicity assays were conducted at Thermo Fisher Scientific's Custom Services facility (Madison, WI). A single lot of human HepaRG cells (Thermo Fisher Scientific, Frederick, MD) was used for the cell culture experiments. 96-well format collagen type I coated plates of human HepaRG cells were prepared using established methods. Briefly, cryopreserved HepaRG cells were thawed, plated at a density of approximately 100,000 cells/well in HepaRG Thaw, Plate, and General Purpose media (HPRG770, Thermo Fisher Scientific), and incubated for 48 hours. 0.5% DMSO was selected as vehicle control to balance the requisite need of DMSO in HepaRG cultures to maintain differentiation (for example, baseline metabolism, proportions of hepatocytes vs. cholangiocytes), while enabling further hepatic receptor pathway activation (for example, PXR and CAR) in response to chemical exposure. 48 hours after plating, the culture medium was replaced with HepaRG Serum-Free Incudtion Media. Cells were exposed to each test chemical in duplicate and maintained in CO2 incubators for another 48 hours. Chemical plates were thawed to room temperature and 200x concentrations of treatment groups were prepared. 8-point conentration-reponse curves were made with the highest exposure at 100 uM, followed by half-log dilutions, all in 0.5% DMSO. Each test plate contained variouse controls, induction positive controls (1mM phenobarbital), cytotoxicity positive controls ([…] aflatoxin B1), vehicle controls (0.5% DMSO), and total lysis controls (0.5% DMSO). Cell morphology images were taken using an Essen IncuCyte FLR automated microscope, with six 96-well plates imaged in about 24 minutes. Images were captured and exported and JPEG files. Spent culture media was transfered to black-well plates for the LDH assay, and remaining media was sorted at -80 C for later use. Cells were treated with RLT buffer and frozen until shipped for gene expression analysis. Total RNA was isolated from the cell suspension in 75 uL of Buffer RLT (Qiagen, Germantown, MD 20874) by Quintiles/Expression Analysis (Durham, NC) using a custom isolation procedure. Total RNA from each plate well was transferred to a preamplification plate. Fluidigm's 96.96 Dynamic ArrayTM (Fluidigm, Amsterdam, the Netherlands) technology was used for gene expression analyses by quantitative reverse transcription polymerase chain reaction (qRT-PCR, performed by Quintiles/Expression Analysis, Durham, NC)89. Standard TaqManTM Assays (Applied Biosystems/ThermoFisher Scientific, Foster City, CA) were used to assess the expression of 93 genes selected based on their selectivity and sensitivity to important hepatic receptors known to be modulated by environmental chemicals; importance in human hepatocyte functionality; and hepatotoxicity. […]
The term AC50 denotes the concentration giving half of the maximal activity seen. Consider `Cc1oc(-c2ccccc2)nc1CCOc1ccc(C[C@H](Nc2ccccc2C(=O)c2ccccc2)C(=O)O)cc1`, for which the AC50 is 26.1 µM (active).

For `CCCCCCCCCCCCc1ccccc1S(=O)(=O)O`, the AC50 is 91.6 µM (active).

On to `O=C(O)Cc1cc(I)c(Oc2cc(I)c(O)c(I)c2)c(I)c1`, for which the AC50 is 13.6 µM (active).

In the case of `CC(C)(C)c1ccc(O)c(C(C)(C)C)c1`, the outcome was inactive.

As for `CCCCOCCO`, the molecule was called inactive.

With `COCC(C)OCC(C)O` (stereo not given), the molecule was called inactive.

For `COC(=O)CCCCC(=O)OC`, the result was inactive.

Consider `CCCCCCCCCCCCN1CCCC1=O`, for which the molecule was called inactive.

Take `COc1ccc([N+](=O)[O-])cc1N`: the outcome was inactive.

For `ClC1=C(Cl)C(Cl)(Cl)C(Cl)=C1Cl`, the molecule was called inactive.

For the molecule `c1ccc2c(c1)Cc1ccccc1-2`, the call was inactive.

On to `CCCCCCCCOC(=O)CCCCCCCCC(=O)OCCCCCCCC`, for which the result was inactive.

For `OC1CCC(C2CCCCC2)CC1` (stereo not given), the outcome was inactive.

Regarding `C=C(C)C(=O)OCCC(F)(F)C(F)(F)C(F)(F)C(F)(F)C(F)(F)C(F)(F)F`, the call was inactive.

`CN1CCN(c2ccccc2/C=C2\SCCN(c3ccc(Cl)c(Cl)c3)C2=O)CC1`: the AC50 is 15.8 µM (active).

For the molecule `Nc1cccc2c(N)cccc12`, the molecule was called inactive.

As for `CCN(CC)CCNc1ccc(CNC=O)c2sc3ccc(OC)cc3c(=O)c12`, the result was inactive.

Regarding `CC(C)(C)c1cccc(C(C)(C)C)c1O`, the result was inactive.

Regarding `CN1CCC[C@H]1c1cccnc1`, the molecule was called inactive.

In the case of `CCCCCCC(=O)O`, the call was inactive.

In the case of `CC(C)(C)c1cc(C(C)(C)C)c(O)c(C(C)(C)C)c1`, the call was inactive.

As to `CCCOC(=O)c1ccc(O)cc1`, the call was inactive.

`CCCCCCCC(=O)O`: the molecule was called inactive.

With `NC(=O)N1C(=O)C(C(=O)c2cc(Cl)cs2)c2cc(F)c(Cl)cc21` (stereo not given), the AC50 is 50 µM (active).

Consider `Cc1cc(CCN2CCN(c3nsc4ccccc34)CC2)cc2c1NC(=O)CC2(C)C`, for which the AC50 is 50 µM (active).

For `C#C[C@]1(O)CC[C@H]2[C@@H]3CCC4=CC(=O)CC[C@@H]4[C@H]3CC[C@@]21C`, the AC50 was 10.1 µM (active).

As for `OCCC(F)(F)C(F)(F)C(F)(F)C(F)(F)C(F)(F)C(F)(F)F`, the molecule was classed as inactive.

For `O=[N+]([O-])c1ccc(O)cc1`, the call was inactive.

For `CC#C[C@]1(O)CC[C@H]2[C@@H]3CCC4=CC(=O)CCC4=C3[C@@H](c3ccc(N(C)C)cc3)C[C@@]21C`, the AC50 is 15.7 µM (active).

With `OC1CCCCC1`, the result was inactive.

Consider `CC[C@H](c1ccc(O)cc1)[C@@H](CC)c1ccc(O)cc1`, for which the AC50 is 83.6 µM (active).

Take `OCCC(F)(F)C(F)(F)C(F)(F)C(F)(F)C(F)(F)C(F)(F)C(F)(F)C(F)(F)F`: the outcome was inactive.

As for `CCC(=C(c1ccc(O)cc1)c1ccc(OCCN(C)C)cc1)c1ccccc1`, the molecule was classed as inactive.

Consider `CCCOc1sc(C(=O)N2CCC(c3cc(CN)ccc3F)CC2)c(C)c1Br`, for which the molecule was classed as inactive.

For `O=c1c(-c2ccc(O)cc2)coc2cc(O)ccc12`, the call was inactive.

With `CC(=O)CC(C)(C)O`, the molecule was called inactive.

For `CCCCCCCCCCCCCCCS(=O)(=O)Oc1ccccc1`, the molecule was called inactive.

Regarding `CCOC(=O)CC(O)(CC(=O)OCC)C(=O)OCC`, the molecule was called inactive.

On to `CCCCCCCCC(=O)O`, for which the molecule was classed as inactive.

In the case of `N#C[C@@H]1CC(F)(F)CN1C(=O)CNC1CC2CCC(C1)N2c1ncccn1` (stereo not given in full), the molecule was classed as inactive.
